Compounds with a hit are over-represented: about 19% of the library has one in this group of screens.
DT40 TDP1 CPT: growth inhibition of DT40 Tdp1-/-;hTDP1 cells with camptothecin (screen for TDP1 inhibitors); chicken DT40 Tdp1-/-;hTDP1 cells + 20 nM CPT, ATP luminescence, 48 h; Potency, µM (doses to about 46.2 µM), inactives show at the highest dose activity change, negative = growth inhibition, usual class: inhibitors; 420,000 compounds, 12% hits; AID 686979; further: potency means the concentration at half of the fitted maximal effect; nearly all actives have a fitted effect of over 55% in size
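Chicken DT40 Tdp1-/- cells stably complemented with human TDP1 were seeded at 400 cells/well in medium containing 20 nM camptothecin, exposed to pin-transferred compounds, and grown at 37 °C for at least 48 hr. Viability was read as ATP luminescence.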
HT1080NT lethal: kills 2HG-producing HT-1080-NT fibrosarcoma cells | Potency, µM (doses to about 46.1 µM), for inactives: top-dose activity, negative = less viability, hits mostly cytotoxic | AID 686970 | HT-1080-NT fibrosarcoma viability, CellTiter-Glo ATP luminescence, 48 h | 360,000 compounds, 1.6% hits;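 further: NT is the 2HG producing partner of a matched IDH1 knockdown line; potency means the concentration at half of the fitted maximal effect; 0% = DMSO-treated cells and -100% = media-only wells without cells; nearly all actives have a fitted effect of over 55% in size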
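Viability by CellTiter-Glo luminescence after 48 h compound exposure at 37C of HT-1080-NT cells (750/well, RPMI, 5% FBS). % activity scaled between DMSO wells and medium-only wells, then curve-fitted and categorized by curve class.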
DT40 TDP1 no CPT: qHTS for Inhibitors of human tyrosyl-DNA phosphodiesterase 1 (TDP1): qHTS in cells in absence of CPT; AID 686978, 2013; DT40 Tdp1-/- hTDP1 cells, no CPT, ATP luminescence, 48 h; 420,000 compounds, 15% hits; Potency, µM (doses to about 46.2 µM), for the others: at the highest dose activity change, negative = growth inhibition, actives largely listed as inhibitors; further: potency means the concentration at half of the fitted maximal effect; nearly all actives have a fitted effect of over 55% in size
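Compound effects on proliferation are scored in DT40 Tdp1-/-;hTDP1 cells in the absence of CPT. ATP levels (CellTiter-Glo luminescence) are recorded after a ≥48 hr, 37 °C incubation.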
IL-1B inflam inh: inflammasome signaling inhibition, IL-1 beta readout; THP-1 LPS/ATP IL-1B secretion, AlphaLISA, 16 h; hits give low values; activity change, % at 57.5 µM; 360,000 compounds, 4.7% hits; in the data active means activity change below about -50%; inconclusive means mostly about -30% to -49%
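THP-1 cells pretreated 1 hr with compounds (up to 57.5 uM final), then stimulated with LPS (250 ng/mL final) plus ATP (1.25 mM final); secreted IL-1B measured by AlphaLISA after 16 hr, decreased signal indicating inhibition.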
HT1080 IDH1KD tx: HT-1080 IDH1 knockdown cell toxicity (counter line); HT-1080 IDH1 knockdown viability, ATP luminescence, 48 h; Potency, µM (doses to about 46.1 µM), for inactives: at the top dose activity, negative = toxicity, usual class: cytotoxic; 360,000 compounds, 2% hits;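 further: potency means the concentration at half of the fitted maximal effect; 0% = DMSO wells and -100% = cell-free medium wells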
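CellTiter-Glo luminescence after 48 h compound exposure at 37 degrees C of IDH1-knockdown HT-1080 cells in 5% FBS RPMI. %Activity scaled between DMSO wells and cell-free media wells, with curves fitted and assigned curve classes.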
Numbers without * were called inactive; ? = inconclusive; / = no result shown; ! = not confirmed by another sample; [ ] = dose if it differs, or a comment. Unless noted, the call rests on the fitted dose curve; in most records, active means well fitted curve in the direction sought with a large enough effect; inconclusive means small, poorly fitted or top-dose-only effect, or another doubt; inactive means no such curve, though single readings can be large; an effect the other way counts as inactive or inconclusive. Unless noted, on the % scale 0 is the no-effect control and ±100 the full control effect.

SMILES | DT40 TDP1 CPT | HT1080NT lethal | DT40 TDP1 no CPT | IL-1B inflam inh | HT1080 IDH1KD tx
O=C1CCc2cc(S(=O)(=O)NCc3ccccc3Cl)cc3c2N1CC3 | ? | 5% | -1% | -8 | 7%
CCOc1ccc(-n2nc3cc(C)c(NC(=O)c4cc(OCC)c(OCC)c(OCC)c4)cc3n2)cc1 | -2% | / | -2% | / | /
CC1(C)C=Cc2cc3ccc(=O)oc3cc2O1 | 15µM*! | ? | 8.2µM*! | -10 | -10%
CCN1CCN(C(=O)Cn2ncc3c4ccccc4n(Cc4c(C)cc(C)cc4C)c3c2=O)CC1 | ? | / | 16µM* | / | /
Cc1ccc(S(=O)(=O)N2CCN(c3nc(-c4ccnnc4)nc4ccccc34)CC2)cc1 | ? | 4% | 16µM* | / | 11%
O=C(Cn1c2ccccc2c(=O)c2ccccc21)N/N=C/c1cc([N+](=O)[O-])ccc1N1CCCCC1 | ? | 5% | ? | -1 | 1%
Cc1nn2c(NCCCN3CCOCC3)c3c(nc2c1-c1ccccc1)CCC3 | ? | -10% | ? | ? | -3%
COC(=O)C1=C(C)N(Cc2ccccc2)C(=NCCCCO)N[C@H]1c1ccccc1 | ? | 0% | ? | 2 | -10%
S=C(Nc1cccc(Cl)c1)NC1CCCCC1 | -9% | -15% | -29% | -15 | -22%
COc1ccccc1C(=O)NCCCn1cc(Br)c(C)n1 | ? | 2%[9.24 µM] | -10% | -4 | 3%
Cc1cccc(C)c1NC(=O)C1(C)CSCC(=O)N1Cc1cccc(C(F)(F)F)c1 (centres undefined) | ? | 8% | 26µM* | -19 | 1%
NS(=O)(=O)c1ccc(N=Nc2ccc(O)c3ncccc23)cc1 | 2.6µM* | ? | 2.3µM* | 60 | 23µM*
C=C1CCN([C@@H](CC(C)C)C(=O)NCCC(C)C)S(=O)(=O)c2ccccc21 | ? | -2% | 23µM* | 21 | -6%
COc1ccc2nc(NC(=O)c3cc(S(=O)(=O)N4CCOCC4)ccc3C)sc2c1 | ? | -6% | 18µM* | -21 | -13%
Cc1cc(=O)[nH]c(N/N=C/c2c(C)oc3ccccc23)n1 | 12µM* | 12% | ? | 0 | 19%
Cn1nccc1C(=O)NCc1ccc2c(c1)CCN2C(=O)c1ccccc1 | -1% | / | -21% | / | /
O=C1OC(CN2CCOCC2)CN1/N=C/c1ccc([N+](=O)[O-])o1 (centres undefined) | -25%[21.1 µM] | / | -25%[21.1 µM] | / | /
CCN(CC)S(=O)(=O)c1cccc(NC(=O)CSc2nc3ccccc3[nH]2)c1 | 23µM* | -1% | 16µM* | -57* | -7%
Cc1cc(=S)[nH]c(=S)[nH]1 | -3% | 12% | 23% | 0 | 5%
CCCCCCN1C[C@@H](n2cc(COC(=O)c3ccccc3)nn2)[C@H](O)C[C@@H]1c1ccc(C)cc1 | 18µM* | 9% | 12µM* | -8 | -14%
CCN(CC(=O)Nc1ccc(NC(C)=O)cc1)C(=O)CN1C(=O)NC(C)(c2ccc3ccccc3c2)C1=O (centres undefined) | -10% | -9% | 16% | -4 | 0%
COc1ccc(CNc2ncnc3ccc(-c4ccc(N(C)C)cc4)cc23)c(OC)c1 | 23µM* | / | ? | / | /
CCN(CC)CCSc1nnc2c3cc(C)ccc3n(Cc3ccccc3)c2n1 | ? | 16µM* | 21µM* | -67* | 23µM*
O=C(Cc1ccc(S(=O)(=O)N2CCOCC2)s1)Nc1cc(Cl)ccc1Cl | 4% | -7% | -15% | -57* | -13%
COc1ccc(CNC(=O)C2Cc3c(-c4ccc5c(c4)OCO5)ccnc3O2)cc1OC (centres undefined) | 18µM* | ? | 12µM* | -5 | ?
SMILES | DT40 TDP1 CPT | HT1080NT lethal | DT40 TDP1 no CPT | IL-1B inflam inh | HT1080 IDH1KD tx
COc1ccc(NC(=O)COC(=O)c2c(C)noc2C)cc1Cl | 0% | 9% | -3% | -18 | 5%
Oc1ccc(Nc2nc(N3CCCC3)c3ccccc3n2)cc1 | 26µM* | ? | 21µM* | -99* | ?
CN1CCC(N(C)S(=O)(=O)c2ccc(NC(=O)COc3cccc(C(F)(F)F)c3)cc2)CC1 | ? | -1% | ? | -53* | -1%
COc1ccc(C=O)c(OCc2cn(CC(=O)c3ccc(O)cc3)nn2)c1 | -20% | 3% | -10% | 13 | 4%
C#CCOCCOCCOCCNc1nc(N2CCN(C(=O)CCCCCCCCCCNC(=O)[C@H](CO)n3cc(CCCSC)nn3)CC2)nc(N2CCN(C(=O)CCCCCCCCCCNC(=O)[C@H](CCCN=C(N)N)n3cc(C[C@@H](C)CC)nn3)CC2)n1 | ? | ? | 23µM* | -103* | ?
CCCCCCCCN1C(=O)[C@H](CC(=O)NCCCN2CCCC2=O)C[C@@]2(C(=O)OC)CCCCC=C12 | ? | -7% | ? | -16 | -6%
C=CCNC(=O)CN1C(=O)CSc2ccc(S(=O)(=O)N3CCOCC3)cc21 | 4% | 15% | ? | 1 | 10%
O=C(CNc1cccc(S(=O)(=O)N2CCCCCC2)c1)Nc1cccc([N+](=O)[O-])c1 | ? | ? | 23µM* | -25 | ?
Cc1ccc2c(c1)c(=O)c(C(=O)c1ccncc1)cn2CC(=O)Nc1ccc(C(C)C)cc1 | -19% | / | -18% | / | /
CN1CCN(C(=O)c2ccccc2-c2ccccc2C(=O)O)CC1 | 2% | 6% | 0% | 2 | 6%
COC(=O)c1cnc(N2CCN(c3ccccc3F)CC2)c2ccccc12 | ? | / | 16µM* | / | /
O=C(Nc1ccc(Cl)cn1)c1cccc2c(Br)cccc12 | ? | ? | 15µM* | 58 | ?
CCOc1ccc(OCC)c(-c2c(=O)n(OCc3ccc(C(C)(C)C)cc3)c3ccccc3[n+]2[O-])c1 | 21µM* | 20% | 18µM* | -29 | -6%
CCCOc1ccc(C(=O)NC(=S)NNC(=O)c2c(-c3ccccc3)noc2C)cc1 | 23µM* | ? | ? | 74 | ?
CC(=O)Nc1ccc(NC(=S)NC(=O)c2ccc(-c3ccccc3)cc2)cc1 | -3% | ? | -6% | 6 | -4%
N#CC1C(=O)NC(=O)C(C#N)C12CCCC2 (centres undefined) | 6% | 20% | 4% | 28 | 1%
CC12CC3(C)CC(C)(C1)CC(C(=O)NCc1cccnc1)(C2)C3 | -4% | -18% | -7% | 7 | -13%
CC(C)NC(=O)Nc1ccc2c(c1)C(=O)N([C@H](C)CO)C[C@H](C)[C@@H](CN(C)Cc1ccc3c(c1)OCO3)OCCCC[C@@H](C)O2 | -4% | -1% | -25% | -7 | -1%
Cc1ccccc1C1NC(c2ccccc2C)C([N+](=O)[O-])C(C)(C)C1[N+](=O)[O-] (centres undefined) | -3% | -9% | -17% | -12 | -10%
CCOc1ccc(S(=O)(=O)Nc2cnc3ccccc3c2)cc1 | 18µM* | ? | 18µM* | 33 | -13%

High-throughput results as filed in PubChem BioAssay.
